This is part of a sample that, as a whole, favours compounds with a hit. Of some 83,000 tested, about 20% had one in any assay.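 Assay: single dose, 48 h. Readout: percent growth (0 = no net growth; negative = cell death). Active: <10.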 Calls of active or inactive are those of the source.
Assays:
Test in all cases: NCI-60 one-dose screen, 48 h (100 = growth as untreated, 0 = no growth, -100 = all killed)
Conditions in all cases: 10 µM unless noted
NCI-H23 lung = test system: NCI-H23 lung
NCI-H226 lung = test system: NCI-H226 lung
NCI-H322M lung = test system: NCI-H322M lung
HOP-62 NSCLC = test system: HOP-62 NSCLC
NCI-H460 lung = test system: NCI-H460 lung
HOP-92 NSCLC = test system: HOP-92 NSCLC
NCI-H522 lung = test system: NCI-H522 lung
A549/ATCC NSCLC = test system: A549/ATCC NSCLC
786-0 renal = test system: 786-0 renal
COLO 205 colon = test system: COLO 205 colon
DU-145 prostate = test system: DU-145 prostate
K-562 leukemia = test system: K-562 leukemia
MALME-3M melanoma = test system: MALME-3M melanoma
MDA-MB-231 breast = test system: MDA-MB-231 breast
RXF 393 renal = test system: RXF 393 renal
SF-268 CNS = test system: SF-268 CNS
SF-295 CNS = test system: SF-295 CNS
SF-539 CNS = test system: SF-539 CNS
UACC-257 melanoma = test system: UACC-257 melanoma
M14 melanoma = test system: M14 melanoma

Measured: growth

O=C(Nc1ccc(I)cc1F)c1cc(I)ccc1O
inactive: HOP-62 NSCLC 16.8% | A549/ATCC NSCLC 10.9% | COLO 205 colon 91.1% | DU-145 prostate 21.2% | SF-268 CNS 13.6%
active: NCI-H23 lung -13.4% | NCI-H226 lung -4.51% | NCI-H322M lung -3.09% | NCI-H460 lung 2.89% | HOP-92 NSCLC -20.5% | NCI-H522 lung -5.05% | 786-0 renal 2.12% | K-562 leukemia 7.64% | MALME-3M melanoma -26.9% | MDA-MB-231 breast -34.7% | RXF 393 renal -9.34% | SF-295 CNS -34% | SF-539 CNS 9.88% | UACC-257 melanoma -17% | M14 melanoma 5.74%

C[C@H](C(=O)Nc1ccc(S(N)(=O)=O)cc1)S(=O)(=O)c1ccccc1
inactive: NCI-H23 lung 94.3% | NCI-H226 lung 98% | NCI-H322M lung 108% | HOP-62 NSCLC 87.6% | NCI-H460 lung 108% | HOP-92 NSCLC 94% | NCI-H522 lung 90.7% | A549/ATCC NSCLC 102% | 786-0 renal 101% | COLO 205 colon 107% | DU-145 prostate 108% | K-562 leukemia 106% | MALME-3M melanoma 101% | MDA-MB-231 breast 114% | RXF 393 renal 88.1% | SF-268 CNS 102% | SF-295 CNS 94.6% | SF-539 CNS 102% | UACC-257 melanoma 103% | M14 melanoma 104%

O=c1[nH]c2c(ccc3cnccc32)c2c1CCC2
inactive: A549/ATCC NSCLC 14.9% | 786-0 renal 12.6% | K-562 leukemia 14.6%
active: NCI-H23 lung -64.6% | NCI-H226 lung -6.54% | NCI-H322M lung -11.7% | HOP-62 NSCLC -3.9% | NCI-H460 lung -4.19% | HOP-92 NSCLC -17.1% | NCI-H522 lung -33.6% | COLO 205 colon -77.4% | DU-145 prostate -9.29% | MALME-3M melanoma -59.2% | MDA-MB-231 breast 2.78% | RXF 393 renal -53.8% | SF-268 CNS -17.7% | SF-295 CNS -47.2% | SF-539 CNS -59.7% | UACC-257 melanoma 6.08% | M14 melanoma -77%

O=c1ccc(N=Nc2ccccc2)ccc1Cl
inactive: NCI-H23 lung 16.4% | NCI-H226 lung 87.7% | NCI-H322M lung 103% | HOP-62 NSCLC 93.9% | NCI-H460 lung 98% | HOP-92 NSCLC 114% | A549/ATCC NSCLC 103% | 786-0 renal 48.8% | COLO 205 colon 68.4% | DU-145 prostate 93.2% | MALME-3M melanoma 55% | SF-268 CNS 92.5% | SF-295 CNS 69.6% | SF-539 CNS 45.8% | UACC-257 melanoma 74.6% | M14 melanoma 46.6%
active: NCI-H522 lung -22.6% | K-562 leukemia 0.344% | MDA-MB-231 breast -1.83% | RXF 393 renal 6.49%

O=C(Nc1ccc(F)cc1F)c1cc(F)ccc1O
inactive: HOP-62 NSCLC 16.4% | A549/ATCC NSCLC 18% | 786-0 renal 13.3% | COLO 205 colon 81.1% | DU-145 prostate 21.9% | MDA-MB-231 breast 10.8% | SF-268 CNS 15.8% | SF-539 CNS 17.1% | M14 melanoma 25.6%
active: NCI-H23 lung -6.29% | NCI-H226 lung 4.02% | NCI-H322M lung -6.69% | NCI-H460 lung 7.51% | HOP-92 NSCLC -29.9% | NCI-H522 lung -6.24% | K-562 leukemia 9.5% | MALME-3M melanoma -25.7% | RXF 393 renal 2.57% | SF-295 CNS 6.99% | UACC-257 melanoma -8.33%

CC(=O)c1ccc(Nc2nc(C(C)=O)c(C)s2)cc1
inactive: NCI-H23 lung 96% | NCI-H226 lung 66.2% | NCI-H322M lung 82% | HOP-62 NSCLC 95.4% | NCI-H460 lung 97.8% | HOP-92 NSCLC 102% | NCI-H522 lung 87.9% | A549/ATCC NSCLC 95.5% | 786-0 renal 95.8% | COLO 205 colon 109% | DU-145 prostate 102% | K-562 leukemia 88.7% | MALME-3M melanoma 105% | MDA-MB-231 breast 98% | RXF 393 renal 101% | SF-268 CNS 98% | SF-295 CNS 98.6% | SF-539 CNS 103% | UACC-257 melanoma 103% | M14 melanoma 104%

CCOC(=O)c1c2c(n(-c3ccc(C#N)cc3)c1-c1ccccc1)C=CCC2
inactive: NCI-H23 lung 89.3% | NCI-H226 lung 96.5% | NCI-H322M lung 91.6% | HOP-62 NSCLC 83.3% | NCI-H460 lung 98.9% | HOP-92 NSCLC 98.4% | NCI-H522 lung 72.1% | A549/ATCC NSCLC 91.1% | 786-0 renal 101% | COLO 205 colon 87.2% | DU-145 prostate 102% | K-562 leukemia 70.7% | MALME-3M melanoma 103% | MDA-MB-231 breast 91.6% | RXF 393 renal 109% | SF-268 CNS 96.8% | SF-295 CNS 86.2% | SF-539 CNS 114% | UACC-257 melanoma 102% | M14 melanoma 93.5%

CCc1ccc(Oc2c(-c3ccc(OCc4ccc(Cl)cc4)cc3O)n[nH]c2C(F)(F)F)cc1
inactive: NCI-H226 lung 24.8% | NCI-H322M lung 35.3% | HOP-62 NSCLC 57.5% | A549/ATCC NSCLC 33.5% | 786-0 renal 64.4% | COLO 205 colon 95.7% | DU-145 prostate 15% | MDA-MB-231 breast 27.6% | RXF 393 renal 65% | SF-268 CNS 30% | SF-295 CNS 88.1% | SF-539 CNS 56.6% | M14 melanoma 30.5%
active: NCI-H23 lung 3.59% | NCI-H460 lung 3.21% | HOP-92 NSCLC -17.2% | NCI-H522 lung -22.9% | K-562 leukemia 3.36% | MALME-3M melanoma -28.3% | UACC-257 melanoma 6.85%

CCOC(=O)c1cn2ncnc(Oc3ccc(NC(=O)NCCN4CCN(C)CC4)c(Cl)c3)c2c1C
inactive: NCI-H23 lung 67.8% | NCI-H226 lung 82.3% | NCI-H322M lung 93% | HOP-62 NSCLC 87.9% | NCI-H460 lung 99.4% | HOP-92 NSCLC 31.6% | NCI-H522 lung 66.6% | A549/ATCC NSCLC 88.6% | 786-0 renal 81.8% | COLO 205 colon 76.8% | DU-145 prostate 81.2% | K-562 leukemia 10.9% | MALME-3M melanoma 28.3% | MDA-MB-231 breast 72% | RXF 393 renal 35.8% | SF-268 CNS 81.4% | SF-295 CNS 94.8% | SF-539 CNS 78.5%
active: UACC-257 melanoma -15.9% | M14 melanoma -23.7%

Cc1nc(/N=C(\N)NC(=O)Nc2cccc(Cl)c2)sc1C
inactive: NCI-H23 lung 73.2% | NCI-H226 lung 90.2% | NCI-H322M lung 92% | HOP-62 NSCLC 71% | NCI-H460 lung 66% | HOP-92 NSCLC 89.5% | NCI-H522 lung 38.9% | A549/ATCC NSCLC 70.1% | 786-0 renal 97.8% | COLO 205 colon 67.3% | DU-145 prostate 90% | K-562 leukemia 17% | MALME-3M melanoma 62% | MDA-MB-231 breast 87.9% | RXF 393 renal 87.8% | SF-268 CNS 89.5% | SF-295 CNS 77.2% | SF-539 CNS 78.3% | UACC-257 melanoma 71.7% | M14 melanoma 50.5%

Cn1cc(-c2ccc3cc(-c4ccc(CC(=O)Nc5cc(C(C)(C)C)nn5C)cc4)cnc3c2)cn1
inactive: NCI-H322M lung 21.4% | HOP-62 NSCLC 15.9% | HOP-92 NSCLC 21.1% | NCI-H522 lung 10.8% | A549/ATCC NSCLC 17.1% | 786-0 renal 21.4% | COLO 205 colon 16.2% | DU-145 prostate 14.8% | K-562 leukemia 13.8% | SF-268 CNS 17.4% | SF-295 CNS 16.7% | SF-539 CNS 15.7% | UACC-257 melanoma 13.1% | M14 melanoma 11.1%
active: NCI-H23 lung 5.37% | NCI-H226 lung -17% | NCI-H460 lung 9.41% | MALME-3M melanoma -9.19% | MDA-MB-231 breast -15% | RXF 393 renal -18.6%

NC1=NC(c2cccc(Br)c2)c2sc3ccc(Cl)cc3c2N1 (stereo not given)
inactive: NCI-H23 lung 86.3% | NCI-H226 lung 78.4% | NCI-H322M lung 89.6% | HOP-62 NSCLC 91.5% | NCI-H460 lung 98.6% | HOP-92 NSCLC 96.7% | NCI-H522 lung 87.8% | A549/ATCC NSCLC 98% | 786-0 renal 94.8% | COLO 205 colon 100% | DU-145 prostate 111% | K-562 leukemia 86.6% | MALME-3M melanoma 95.6% | MDA-MB-231 breast 88.4% | RXF 393 renal 110% | SF-268 CNS 94% | SF-295 CNS 103% | SF-539 CNS 108% | UACC-257 melanoma 98.8% | M14 melanoma 98.4%

c1cc(NCCc2ccncc2)nc(-n2cnc3ccccc32)c1
inactive: NCI-H23 lung 95.3% | NCI-H226 lung 76.6% | NCI-H322M lung 81.4% | HOP-62 NSCLC 90.7% | NCI-H460 lung 79% | HOP-92 NSCLC 93% | NCI-H522 lung 78.8% | A549/ATCC NSCLC 78.8% | 786-0 renal 92% | COLO 205 colon 123% | DU-145 prostate 85.7% | K-562 leukemia 88.6% | MALME-3M melanoma 103% | MDA-MB-231 breast 98.2% | RXF 393 renal 82.7% | SF-268 CNS 82.3% | SF-295 CNS 105% | SF-539 CNS 90.3% | UACC-257 melanoma 93.8% | M14 melanoma 94%

NCCOc1ncccc1/C=C1\C2C=CC=CC2C2C=CC(F)=CC12 (stereo not given)
inactive: NCI-H322M lung 64.5% | HOP-62 NSCLC 10.5% | HOP-92 NSCLC 28.9% | NCI-H522 lung 47.8% | COLO 205 colon 27.2% | MALME-3M melanoma 39.2% | MDA-MB-231 breast 37.4% | RXF 393 renal 39.9% | SF-268 CNS 32.3% | SF-539 CNS 11.1% | UACC-257 melanoma 71.7% | M14 melanoma 18.8%
active: NCI-H23 lung 2.79% | NCI-H226 lung -26.2% | NCI-H460 lung -22% | A549/ATCC NSCLC -56.5% | 786-0 renal 1.24% | DU-145 prostate 6.22% | K-562 leukemia 8.35% | SF-295 CNS -2.83%

COc1cc2cc(Oc3ccc(NC(=O)Nc4ccc(Cl)c(C(F)(F)F)c4)cc3)c(C)nc2cc1OCCN1CCOCC1
active: NCI-H460 lung 8.67% | COLO 205 colon -28.3% | K-562 leukemia 9.9% | SF-295 CNS 0.751%
inactive: NCI-H23 lung 10.5% | NCI-H226 lung 34.9% | NCI-H322M lung 61.1% | HOP-62 NSCLC 27.6% | HOP-92 NSCLC 20.5% | NCI-H522 lung 20.7% | A549/ATCC NSCLC 12.7% | 786-0 renal 29.2% | DU-145 prostate 25.2% | MALME-3M melanoma 37.7% | MDA-MB-231 breast 38.4% | RXF 393 renal 43.7% | SF-268 CNS 32.2% | SF-539 CNS 41.7% | UACC-257 melanoma 14.1% | M14 melanoma 19.2%
